Laboratory results published in PubChem BioAssay (NCATS).
Results filed as inconclusive are left out. A number with no mark means an inactive call. The source made the active and inactive calls. The call rests on the fitted dose curve; in most records, active means well fitted curve in the direction sought with a large enough effect; inconclusive means small, poorly fitted or top-dose-only effect, or another doubt; inactive means no such curve, though single readings can be large; an effect the other way counts as inactive or inconclusive.

Assays:
[1] = BET inhibitor-based combinations targeting novel dependencies in MECOM-rearranged (r) AML: SET-2 cell line (AID 2202231); settings: SET-2 AML cells viability, CellTiter-Glo luminescence, 48 h; viability: hits give low values, concentration not given here; further: nearly all actives have a fitted effect of over 35% in size;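 on viability: plate controls were DMSO treated cells for no effect and wells without cells for full effect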
How it was run: (§1)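 Each compound was tested at eleven concentrations on cells seeded at 500/well. After two days' incubation, ATP-based luminescence reported viability; responses relative to DMSO and blank wells yielded AUC and cell-line-centred Z-AUC.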

[2] = BET inhibitor-based combinations targeting novel dependencies in MECOM-rearranged (r) AML: OCI-AML3 cell line (AID 2202232); settings: Potency: OCI-AML3 viability; further: nearly all actives have a fitted effect of over 35% in size
How it was run: as §1

[3] = BET inhibitor-based combinations targeting novel dependencies in MECOM-rearranged (r) AML: MV-4-11 cell line (AID 2202233); further: nearly all actives have a fitted effect of over 45% in size
How it was run: (§2)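 First, 500 cells per well were seeded; next, drugs were pinned as 11-point doses; then plates sat 48 hr in the incubator; finally CellTiter-Glo was added and luminescence read, with AUC and Z-AUC computed.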

[4] = BET inhibitor-based combinations targeting novel dependencies in MECOM-rearranged (r) AML: HNT-34 cell line (AID 2202234); further: nearly all actives have a fitted effect of over 35% in size
How it was run: as §2

[5] = BET inhibitor-based combinations targeting novel dependencies in MECOM-rearranged (r) AML: UCSD-AML1 cell line (AID 2202235); further: nearly all actives have a fitted effect of over 40% in size
How it was run: as §2

[6] = BET inhibitor-based combinations targeting novel dependencies in MECOM-rearranged (r) AML: AML-191 cell line (AID 2202236; further: nearly all actives have a fitted effect of over 35% in size)
How it was run: as §1

[7] = BET inhibitor-based combinations targeting novel dependencies in MECOM-rearranged (r) AML: AML-194 cell line (AID 2202237; further: nearly all actives have a fitted effect of over 40% in size)
How it was run: as §1
Potency means the concentration at half of the fitted maximal effect.

Compound | Potency [1] | Potency [2] | Potency [3] | Potency [4] | Potency [5] | Potency [6] | Potency [7] | viability [1] [%]
O=C1NC(=O)[C@@H](c2c[nH]c3ccccc23)[C@H]1c1cn2c3c(cccc13)CCC2 | 2.35 µM (active) | 1.18 µM (active) | 1.32 µM (active) | 0.934 µM (active) | 1.05 µM (active) | 0.934 µM (active) | 0.934 µM (active) | –
COc1cc(C(=O)O)ccc1NC(=O)[C@@H]1N[C@@H](CC(C)(C)C)[C@](C#N)(c2ccc(Cl)cc2F)[C@H]1c1cccc(Cl)c1F | – | 2.09 µM (active) | 0.132 µM (active) | 0.132 µM (active) | 0.468 µM (active) | 0.742 µM (active) | 0.833 µM (active) | 112
CC(C)(C)C(=O)OCOP(=O)(COCCn1cnc2c(N)ncnc21)OCOC(=O)C(C)(C)C | 4.68 µM (active) | 0.525 µM (active) | 0.209 µM (active) | 2.63 µM (active) | 1.86 µM (active) | 1.66 µM (active) | 2.95 µM (active) | –
Cc1cnc(NC(=O)Nc2cc(Br)c(C)cc2OC[C@@H]2CNCCO2)cn1 | 4.17 µM (active) | 3.72 µM (active) | 2.09 µM (active) | 9.34 µM (active) | 1.48 µM (active) | 2.95 µM (active) | 4.17 µM (active) | –
Cc1ccc(C)c(OCCCC(C)(C)C(=O)O)c1 | – | inactive | inactive | inactive | inactive | inactive | inactive | 116
Cc1[nH]cnc1CN1CCN(C(=O)N[C@@H](CC(C)C)C(=O)O)[C@@H](Cc2ccccc2)C1=O | – | 6.61 µM (active) | inactive | inactive | inactive | inactive | inactive | 123
C[C@@H](O)[C@@H]1NC(=O)[C@H](CCCCN)NC(=O)[C@@H](Cc2c[nH]c3ccccc23)NC(=O)[C@H](Cc2ccccc2)NC(=O)[C@@H](NC(=O)[C@H](N)Cc2ccccc2)CSSC[C@@H](C(=O)N[C@H](CO)[C@@H](C)O)NC1=O | – | inactive | inactive | inactive | inactive | inactive | inactive | 114
Nc1nc(F)nc2c1ncn2C1OC(COP(=O)(O)O)C(O)C1O (stereo not drawn) | 4.68 µM (active) | 18.6 µM (active) | 18.6 µM (active) | 16.6 µM (active) | 2.63 µM (active) | 6.61 µM (active) | 9.34 µM (active) | –
CC(C)(O)CS(=O)(=O)Nc1ccc2c(c1)CCN(C(=O)COc1cccnc1)C2 | – | 0.0235 µM (active) | 0.105 µM (active) | 0.0661 µM (active) | 0.332 µM (active) | 0.0661 µM (active) | inactive | 108
CC1=NN(c2ccc(C(=O)O)cc2)C(=O)/C1=C/c1ccc(-c2cc(C)c(C)cc2[N+](=O)[O-])o1 | – | 0.235 µM (active) | inactive | inactive | inactive | inactive | inactive | 112
Clc1ccc(-c2nc3sccn3c2/C=N/OCc2ccc(Cl)c(Cl)c2)cc1 | – | inactive | inactive | inactive | inactive | inactive | inactive | 112
CO[C@H]1/C=C/O[C@@]2(C)Oc3c(C)c(O)c4c(O)c(c5c(nc6cc(C)ccn65)c4c3C2=O)NC(=O)/C(C)=C\C=C\[C@H](C)[C@H](O)[C@@H](C)[C@@H](O)[C@@H](C)[C@H](OC(C)=O)[C@@H]1C | – | inactive | inactive | inactive | inactive | inactive | inactive | 111
Cn1cc(CNCC2CCN(c3ncc(C(=O)NO)cn3)CC2)c2ccccc21 | 0.148 µM (active) | 0.118 µM (active) | 0.0833 µM (active) | 0.118 µM (active) | 0.105 µM (active) | 0.148 µM (active) | 0.332 µM (active) | –
NC(CC1c2ccccc2Oc2ccccc21)(C(=O)O)C1CC1C(=O)O (stereo not drawn) | – | inactive | inactive | inactive | inactive | inactive | inactive | 118
C=CCNc1c(O)cc2c(O)c1C[C@@H](C)C[C@H](OC)[C@H](O)[C@@H](C)/C=C(/C)[C@H](OC(N)=O)[C@@H](OC)/C=C\C=C(\C)C(=O)N2 | 4.68 µM (active) | 0.742 µM (active) | 0.148 µM (active) | 4.17 µM (active) | 1.32 µM (active) | 5.9 µM (active) | 3.32 µM (active) | –
Cn1c(NCCN(CCO)CCCc2ccc([N+](=O)[O-])cc2)cc(=O)n(C)c1=O | – | inactive | inactive | inactive | inactive | inactive | inactive | 114
CC(/C=C1\SC(=S)N(CC(=O)O)C1=O)=C\c1ccccc1 | – | inactive | inactive | inactive | inactive | inactive | inactive | 113
C[C@H](CCC(=O)O)[C@H]1CC[C@H]2[C@@H]3[C@H](O)C[C@@H]4C[C@H](O)CC[C@]4(C)[C@H]3CC[C@]12C | – | inactive | inactive | inactive | inactive | inactive | inactive | 104
C=C1C(=O)O[C@@H]2[C@H]3C(C)=CC[C@@]34O[C@@]4(C)CC[C@@H]12 | 9.34 µM (active) | 8.33 µM (active) | 7.42 µM (active) | 10.5 µM (active) | 13.2 µM (active) | 13.2 µM (active) | 13.2 µM (active) | –
CCC(=O)OCC(=O)C1(OC(=O)CC)C(C)CC2C3CCC4=CC(=O)C=CC4(C)C3(F)C(O)CC21C (stereo not drawn) | – | inactive | inactive | inactive | inactive | inactive | inactive | 109
CC1(N)CCN(c2cnc(-c3cccc(Cl)c3Cl)c(N)n2)CC1 | – | inactive | 2.88 µM (active) | inactive | inactive | inactive | inactive | 110
CN1N=C(N)c2cn([C@@H]3O[C@H](COP(=O)(O)O)[C@@H](O)[C@@H]3O)c3ncnc1c23 | 2.63 µM (active) | 1.32 µM (active) | 0.525 µM (active) | 0.468 µM (active) | 1.18 µM (active) | 2.35 µM (active) | 1.66 µM (active) | –
C[C@@H]1C[C@H](N)C[C@H](c2ccncc2NC(=O)c2ccc(F)c(-c3c(F)cccc3F)n2)C1 | 18.6 µM (active) | 16.6 µM (active) | 5.25 µM (active) | 5.25 µM (active) | 0.132 µM (active) | 10.5 µM (active) | 5.9 µM (active) | –
CC(C)C1CCC(C(=O)N[C@H](Cc2ccccc2)C(=O)O)CC1 (stereo partly drawn) | – | inactive | inactive | inactive | inactive | inactive | inactive | 115
